In the library only some 2.3% were active in any assay of this set; here they are far more common.
GLS inhibitor: blocks human kidney-isoform glutaminase activity | O94925 | GLS enzymatic activity, qHTS titration | Potency, µM (top dose mostly 45.5 µM), without a hit: at the highest dose activity change, negative = inhibition, actives largely listed as inhibitors | 0.21% of 410,000 active | AID 624170; further: on the % scale 0 is the no-effect control and ±100 the full control effect
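Compounds were pin-transferred onto hKGA, after which L-glutamine (1 mM solution) and a detection mix of glutamate oxidase, HRP and Amplex Red were added. Initial and 30 min RT fluorescence reads were collected.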
GRP78 ERSR act: inducers of ER stress response in human glioma cells. U87-MG GRP78 promoter luciferase reporter, 16 h. Potency, µM, inactives show top-dose activation, most hits filed as activators. 0.02% of 420,000 active. AID 602332; further: series mostly up to about 76 µM; % of control where 0% means no effect; nearly all actives have a fitted effect of over 35% in size
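Stably transfected U87-MG glioma cells carrying a GRP78-based luciferase sensor; 16 h compound incubation. Luminescence end-point read 10 min after Bright-Glo addition at room temperature.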
ALOX12 inh: ALOX12 (human) lipoxygenase inhibition; P18054; Potency, µM (series often up to 108 µM), inactives show at the top dose activity change, negative = inhibition, usual class: inhibitors; 1.1% of 580,000 active; purified 12hLO, xylenol orange hydroperoxide absorbance; further: on the % scale 0 is the no-effect control and ±100 the full control effect
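Purified human 12hLO (150 nM final) in 25 mM Hepes, 0.01% Triton X-100, pH 7.0 was preincubated 15 min at room temperature with compound. Then 40 uM arachidonic acid was added, 30 min. Hydroperoxide was read by Fe-XO absorbance ratio 573/405 nm.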
PTHR1 agonist: activates the human parathyroid hormone receptor PTHR1 | Q03431 | HEK293 GP2 PTHR1 cells, GloSensor cAMP luminescence, 1 h | Potency, µM (highest dose often 115 µM), inactives show at the highest dose activation, hits mostly activators | 0.075% of 410,000 active; further: nearly all actives have a fitted effect of over 55% in size
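HEK-293-derived GP2 cells expressing PTHR1 and a GloSensor cAMP reporter, 3,000/well, plated overnight, given luciferin plus IBMX (each 0.5 mM as added) for 1 h at 37 °C, then compound for 1 h at 37 °C. Luminescence was read after 15 min at room temperature.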
GLP1R inv ag: inverse agonists of human GLP-1 receptor; P43220; HEK293 GLP-1R CRE-luciferase, luminescence, 24 h; GLP-1R form is constitutively active; Potency, µM (top dose mostly 38.3 µM), inactives show at the top dose activity change, negative = inhibition, most hits filed as inhibitors; 1.6% of 410,000 active; further: on the % scale 0 is the no-effect control and ±100 the full control effect; nearly all actives have a fitted effect of over 55% in size
Target sequence (P43220 whole entry, looked up): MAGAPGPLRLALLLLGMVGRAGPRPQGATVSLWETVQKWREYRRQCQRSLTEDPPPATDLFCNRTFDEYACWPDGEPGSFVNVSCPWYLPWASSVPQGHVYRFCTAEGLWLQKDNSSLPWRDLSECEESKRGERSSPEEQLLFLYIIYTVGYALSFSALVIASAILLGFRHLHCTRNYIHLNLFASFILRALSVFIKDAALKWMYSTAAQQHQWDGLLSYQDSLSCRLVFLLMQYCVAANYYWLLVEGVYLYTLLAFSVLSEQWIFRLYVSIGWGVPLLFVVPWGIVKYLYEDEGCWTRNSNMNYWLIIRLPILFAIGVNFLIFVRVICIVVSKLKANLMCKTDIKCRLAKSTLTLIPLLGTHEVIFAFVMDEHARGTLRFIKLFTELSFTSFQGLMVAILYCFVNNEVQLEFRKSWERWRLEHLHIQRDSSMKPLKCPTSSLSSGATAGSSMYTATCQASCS
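Cells are plated, allowed 12 hours at 37 deg C, then treated with compounds for 24 hr before luciferase detection reagent is added and luminescence is read after 12 min at room temperature. The HEK293 line carries constitutively active GLP-1R with a cAMP-responsive reporter.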
GLP1R ag: agonists of human GLP-1 receptor; HEK293 GLP-1R CRE-luciferase, luminescence, 4-6 h; cells express a hypersensitive GLP-1R form; Potency, µM (top dose mostly 45.6 µM), for inactives: at the top dose activation, usual class: activators; 0.007% of 380,000 active; AID 624172; further: % of control where 0% means no effect
* hit, by the source's call; i = inactive; ? = inconclusive; · = no result given; [ ] = another dose, or the depositor's remark. The call rests on the fitted dose curve; in most records, active means well fitted curve in the direction sought with a large enough effect; inconclusive means small, poorly fitted or top-dose-only effect, or another doubt; inactive means no such curve, though single readings can be large; an effect the other way counts as inactive or inconclusive. Potency means the concentration at half of the fitted maximal effect.

SMILES	GLS inhibitor	GRP78 ERSR act	ALOX12 inh	PTHR1 agonist	GLP1R inv ag	GLP1R ag
O=C(C1=C(c2ccccc2)S(=O)(=O)CCO1)N(Cc1ccccc1F)c1ccccn1	·	·	-23%	·	·	·
COc1cccc(C(=O)N2c3cc(C)ccc3OCC2C(C)(C)C)c1 (configuration not stated)	9%	-5%	-8%	-26%	11%	1%
COc1ccccc1NC(=O)c1cc(-c2ccc(C)o2)nc2ccccc12	-7%	5%	?	-7%	5%	14%
CCC(NC(=O)C1CCCO1)c1ccc(C)cc1 (configuration not stated)	·	·	10%	·	·	·
CCC1Oc2ccc(C)cc2N(CC(=O)NC2CCCCC2)C1=O (configuration not stated)	-18%	-3%	6%	i	-25%	6%
CCOC(=O)C1C(c2ccc(O)c(OC)c2)NC(=S)NC1(O)C(F)(F)F (configuration not stated)	50%	0%	-13%	-22%	17%	-2%
CCCCOc1ccccc1C1CC(=O)Nc2cc(OC)c(OC)cc21 (configuration not stated)	-9%	-3%	-1%	-19%	5%	4%
CCc1ccc(C2Sc3ccccc3NC3=C2C(=O)c2ccccc23)cc1 (configuration not stated)	0%	-3%	?	i	?	·
COC(=O)c1ccc(COc2ccc3c(=O)c(-c4ccc(OC)cc4)c(C)oc3c2)cc1	·	·	1%	·	·	·
C/C=C(\C)C(=O)OC1CC(C)(C)C[C@H]2C3=CC[C@@H]4[C@@]5(C)CCC(O[C@@H]6O[C@@H](C(=O)O)[C@@H](O)C(O[C@@H]7OC[C@H](O)[C@@H](O)[C@@H]7O[C@@H]7OC(CO)C(O)[C@@H](O)[C@@H]7O)C6O[C@@H]6OC(CO)C(O)C(O)C6O)[C@@](C)(CO)[C@@H]5CC[C@]4(C)[C@]3(C)CC(O)[C@@]12CO (some centres not stated)	13µM*	-6%	-24%	-59%	-5%	-8%
CCOC(=O)/C(=N\Nc1ccccc1Cl)N1CC(C)OC(C)C1 (configuration not stated)	25%	-4%	?	i	5µM*	21%
Cc1cccc(C(C)C)c1NC(=O)CN(C)Cc1cccc(F)c1	0%	-1%	-3%	-23%	?	-5%
COc1cc(/C=C(\C#N)C(=O)N2CCOCC2)ccc1OCc1ccccc1	0%	1%	-7%	-32%	-17%	5%
Cc1ccc(-c2cc3ccccc3nc2N2CCOCC2)cc1	1%	0%	-4%	i	?	1%
Cc1noc(CSc2nnc(Nc3ccc(C(C)C)cc3)s2)n1	·	·	9%	·	·	·
Cc1oc(-c2ccccc2)nc1CC(=O)N1CCC(N2CCCCC2)CC1	·	·	5%	·	·	·
Cc1ccc(C2=NN(C(=O)Cn3nnc(-c4ccc(C(N)=O)cc4)n3)C(c3ccco3)C2)cc1 (configuration not stated)	·	·	28µM*	·	·	·
COc1ccc(NC(=O)Nc2ccc(C)c(OCc3cc(=O)n4ccccc4n3)c2)cc1OC	·	·	5%	·	·	·
COC(=O)c1cc2occc2n1Cc1cccc(OC)c1	·	·	26%	·	·	·
COc1cc(OC)c(/C=N/n2c(C3CCCCC3)n[nH]c2=S)c(OC)c1	1%	-8%	?	i	18%	7%
CCCCC[C@H]1CN(CCc2ccccc2)C(=O)[C@@H]1CC(=O)NCc1ccc(OC)cc1	-6%	-5%	-17%	-52%	?	3%
COC(=O)[C@@H]1Cc2ncn(C)c2CN1S(=O)(=O)c1ccc(OC)cc1	·	·	32µM*	·	·	·
COC(=O)c1ccoc1COC(=O)CCc1c(C)c2ccc(OC)cc2oc1=O	·	·	-58%	·	·	·
CC1=NN(c2ccc(C(=O)OC(C)C)cc2)C(=O)/C1=C\C=C\c1ccco1	-4%	0%	?	i	11%	-14%
O=[N+]([O-])c1ccc(NCCCNS(=O)(=O)c2ccc(Cl)cc2)c(Cl)c1	-5%	-3%	-21%	-38%	11µM*	-2%
SMILES	GLS inhibitor	GRP78 ERSR act	ALOX12 inh	PTHR1 agonist	GLP1R inv ag	GLP1R ag
COc1ccc(CNCCC(c2ccc(OC(C)C)cc2)c2ccccc2OC)cc1 (configuration not stated)	3%	-17%	?	-7%	5.6µM*	0%
COc1ccc2[nH]c(-c3ccc(C)cc3)cc(=O)c2c1	2%	-12%	·	-54%	3.2µM*	-4%
Nc1cc(S(=O)(=O)Nc2ccc(Cl)cc2)ccc1N1CCOCC1	-12%	-3%	45µM*	-31%	?	5%
COc1ccc(-c2cn[nH]c2-c2ccc(OC)cc2O)cc1	0%	-5%	0%	i	10µM*	-2%
CSCC[C@@H]1NC(=O)c2cc(NC(=O)Cn3ccc4ccccc43)ccc2NC1=O	·	·	35µM*	·	·	·
N#C/C(=C\c1ccc([N+](=O)[O-])o1)C(=O)NC1CCCCC1	·	·	16µM*	·	·	·
CC(=O)N1CCC(Oc2ccccc2)C1 (configuration not stated)	·	·	-5%	·	·	·
Cc1ccc(/C=C2\SC(=S)N(CC3CCCO3)C2=O)o1 (configuration not stated)	?	3%	6.3µM*	i	?	1%
CCOC(=O)C1CCC(CNC(=O)N2CCCC2c2ccc(C)cc2)CC1 (configuration not stated)	·	·	0%	·	·	·
O=[N+]([O-])c1cc(Cl)ccc1N1CCN(c2ccccc2O)CC1	16µM*	0%	-16%	i	?	19%
Cc1ccc2c(=O)cc(C(=O)N(Cc3ccccc3)Cc3ccco3)oc2c1C	·	·	35µM*	·	·	·
CC(C)CN(C[C@@H](OP(=O)(O)O)[C@H](Cc1ccccc1)NC(=O)O[C@@H]1CCOC1)S(=O)(=O)c1ccc(N)cc1	14µM*	-2%	·	·	·	15%
O=C(c1cn(-c2ccccc2)nc1-c1cccnc1)N1CCN(c2ccccc2O)CC1	·	·	-22%	·	·	·
O=C(Nc1cccs1)O[C@H]1COCCN(c2nc3ccccc3o2)C1	·	·	2%[176 µM]	·	·	·
Cc1ccc(C)c(CN2CCC(CNC(=O)Nc3ccc(Br)cc3F)CC2)c1	-13%	-12%	-51%	-6%	7.1µM*	10%
O=C1C=CC(=C(c2ccc(O)cc2)c2ccc(O)cc2)C=C1	28%	-16%	?	-95%	5.6µM*	-6%
CN(CC(=O)NC(=O)NC1CCCC1)c1ccccc1	·	·	-7%	·	·	·
Clc1ccc(CSC2=NCCCN2)cc1Cl	-3%	-4%	5%	-3%[57.5 µM]	8.9µM*	-3%
c1ccc(COc2ccc(OCCn3cncn3)cc2)cc1	-8%	-4%	22%	-64%[57.5 µM]	?	0%
CC1CCc2nc3ccccc3c(C(=O)OCC(=O)N3CCc4ccccc43)c2C1 (configuration not stated)	4%	-1%	-3%	i	10%	-4%
CC1=C/C(=C(\c2ccc(O)c(C)c2)c2ccccc2S(=O)(=O)O)C=CC1=O	5%	-4%	6.3µM*	i	2%	2%
COc1cccc(CN2CCN(Cc3cc(OC)c(OC)c(OC)c3)CC2)c1OC	2%	-6%	?	-6%	16%	0%
COc1cccc(C(=O)O/N=C(\N)c2ccccn2)c1OC	23%	-13%	16%	-41%	7.9µM*	-10%
Cc1nc(N/N=C/c2ccccn2)sc1C	13%	-15%	-5%	-38%	2.2µM*	-14%
Cc1c(Cl)cccc1NS(=O)(=O)c1ccccc1	8%	-1%	-2%	-9%	10µM*	10%
